Drawing on PMC5700166, this text covers binding signal for twelve sequences.

Where a chain is given by its changes, count along the chain named.

Test in all cases: protein-binding microarray (PBM); PBM: ~300 nM protein, 6 mM HEPES pH 7.8, 80 mM KCl, 0.5 mM EDTA, 0.5 mM EGTA, 6% glycerol, 35 ng/ul poly-dIdC, 1% milk, 1 h, room temperature; Ap Aiptasia and Nv Nematostella (sea anemones) / Co Capsaspora / Aq Amphimedon (sponge) / Dm Drosophila / Hu human; RHD is the Rel homology domain; high values mean tight binding
What all share (settings): dsDNA, one strand shown

One assay addresses T1, GST-Ap-NF-kB RHD (Exaiptasia pallida (Aiptasia), UniProt A0A913YAJ5 2-422).
T1 sequence: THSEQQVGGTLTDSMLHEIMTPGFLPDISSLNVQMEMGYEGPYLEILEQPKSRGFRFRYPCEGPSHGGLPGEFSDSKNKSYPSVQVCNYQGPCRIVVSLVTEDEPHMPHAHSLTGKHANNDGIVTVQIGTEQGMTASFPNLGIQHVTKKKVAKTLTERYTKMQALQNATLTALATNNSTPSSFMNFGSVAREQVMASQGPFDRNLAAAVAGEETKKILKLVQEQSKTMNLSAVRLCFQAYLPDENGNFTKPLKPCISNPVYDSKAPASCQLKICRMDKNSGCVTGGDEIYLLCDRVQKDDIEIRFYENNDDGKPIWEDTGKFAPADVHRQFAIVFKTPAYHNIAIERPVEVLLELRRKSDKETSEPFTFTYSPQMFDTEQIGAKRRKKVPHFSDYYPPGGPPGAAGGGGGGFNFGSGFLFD

Assay [1] has as its target T2, GST-Nv-NF-kB (Cys allele) (Nematostella vectensis, UniProt E5G601 2-411).
T2 sequence: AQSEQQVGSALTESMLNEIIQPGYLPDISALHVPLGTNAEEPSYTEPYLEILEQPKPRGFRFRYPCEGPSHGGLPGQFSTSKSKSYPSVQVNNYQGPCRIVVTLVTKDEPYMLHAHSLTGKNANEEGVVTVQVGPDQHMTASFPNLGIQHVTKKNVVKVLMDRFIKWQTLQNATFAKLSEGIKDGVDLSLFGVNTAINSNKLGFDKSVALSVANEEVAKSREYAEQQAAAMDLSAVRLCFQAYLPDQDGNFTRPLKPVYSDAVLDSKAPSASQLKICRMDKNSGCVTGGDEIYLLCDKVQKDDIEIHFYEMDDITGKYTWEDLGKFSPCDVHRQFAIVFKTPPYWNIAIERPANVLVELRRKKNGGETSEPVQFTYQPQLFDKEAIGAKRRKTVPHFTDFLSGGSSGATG

Assay [2] addresses T3, GST-Nv-NF-kB (Ser allele) (Nematostella vectensis, UniProt A7UNT2 2-411).
T3 sequence: T2 sequence with Q21R, C66S, S207N, E215Q, V217A, E225K, A268E, D399E

A further assay concerns the target T4, GST-Co-NF-kB (Capsaspora owczarzaki, UniProt F1ARL5 200-546).
T4 sequence: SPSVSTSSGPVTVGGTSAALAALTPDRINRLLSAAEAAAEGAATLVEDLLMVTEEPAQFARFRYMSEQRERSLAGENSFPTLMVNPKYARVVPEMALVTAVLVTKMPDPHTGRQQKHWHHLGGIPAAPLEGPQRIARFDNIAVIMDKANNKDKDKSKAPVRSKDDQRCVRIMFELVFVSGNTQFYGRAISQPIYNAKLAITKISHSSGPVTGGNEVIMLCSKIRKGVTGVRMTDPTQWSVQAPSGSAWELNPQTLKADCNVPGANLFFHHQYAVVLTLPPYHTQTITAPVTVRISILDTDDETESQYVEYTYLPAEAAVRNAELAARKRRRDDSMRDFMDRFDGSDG

Another assay has as its target T5, GST-Dm-Relish (Drosophila melanogaster, UniProt Q94527 99-473).
T5 sequence: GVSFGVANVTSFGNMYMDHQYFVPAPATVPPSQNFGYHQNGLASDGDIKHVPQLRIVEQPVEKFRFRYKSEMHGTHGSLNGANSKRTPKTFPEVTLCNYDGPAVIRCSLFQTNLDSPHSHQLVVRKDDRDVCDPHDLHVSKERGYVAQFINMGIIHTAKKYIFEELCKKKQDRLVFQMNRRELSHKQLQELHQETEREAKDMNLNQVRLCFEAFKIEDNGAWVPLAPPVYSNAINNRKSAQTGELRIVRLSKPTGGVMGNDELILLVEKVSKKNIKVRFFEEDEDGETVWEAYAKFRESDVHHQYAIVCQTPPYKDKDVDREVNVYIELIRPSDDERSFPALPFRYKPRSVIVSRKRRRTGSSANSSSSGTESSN

The target of the next assay is T6, GST-Aq-NF-kB (Amphimedon queenslandica, UniProt A9Y5G7 2-389).
T6 sequence: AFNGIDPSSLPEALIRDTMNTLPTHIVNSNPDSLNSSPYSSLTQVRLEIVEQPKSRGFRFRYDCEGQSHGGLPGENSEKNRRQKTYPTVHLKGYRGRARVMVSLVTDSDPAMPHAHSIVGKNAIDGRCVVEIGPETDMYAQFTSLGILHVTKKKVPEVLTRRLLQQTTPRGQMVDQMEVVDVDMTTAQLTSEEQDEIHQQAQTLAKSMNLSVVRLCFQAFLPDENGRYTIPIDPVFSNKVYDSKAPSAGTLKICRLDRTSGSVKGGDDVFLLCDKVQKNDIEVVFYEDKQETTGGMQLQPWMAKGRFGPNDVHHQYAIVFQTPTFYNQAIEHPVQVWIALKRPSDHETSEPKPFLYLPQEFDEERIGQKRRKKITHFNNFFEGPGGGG

The target of the next assay is GST-Hu-p50 (Homo sapiens, UniProt P19838 7-356).
Chain of GST-Hu-p50 (P19838 7-356): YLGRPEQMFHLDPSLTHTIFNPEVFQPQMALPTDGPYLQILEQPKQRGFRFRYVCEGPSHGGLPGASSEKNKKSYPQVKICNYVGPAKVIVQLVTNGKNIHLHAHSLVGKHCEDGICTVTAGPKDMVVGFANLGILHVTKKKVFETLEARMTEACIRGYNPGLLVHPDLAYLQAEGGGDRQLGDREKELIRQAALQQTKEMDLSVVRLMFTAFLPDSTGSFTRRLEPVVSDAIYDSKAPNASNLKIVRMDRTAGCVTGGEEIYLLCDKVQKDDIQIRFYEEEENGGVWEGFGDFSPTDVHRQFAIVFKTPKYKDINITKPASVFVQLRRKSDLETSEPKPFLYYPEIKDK

Take “CCGATTAACATCAAGAGATCCCCTGATGTTAATCGGGTCTTGATTCGCTTGACGCTGCTG”: the binding signal was 6.49 z-score with GST-Ap-NF-kB RHD; 5.71 z-score in assay [1]; 6.22 z-score in assay [2]; 2.3 z-score with GST-Co-NF-kB; 6.47 z-score with GST-Dm-Relish; 4.97 z-score with GST-Aq-NF-kB. The binding signal in the assay with GST-Hu-p50 came to 4.57 z-score.
For “CCGATTAACATCAGGGTAATACCTGATGTTAATCGGGTCTTGATTCGCTTGACGCTGCTG”, the binding signal was 4.26 z-score in the assay with GST-Ap-NF-kB RHD; 5.72 z-score in assay [1]; 3.69 z-score in assay [2]; 2.23 z-score with GST-Co-NF-kB; 3.92 z-score with GST-Dm-Relish; 7.45 z-score with GST-Aq-NF-kB. This sequence also registered a binding signal with GST-Hu-p50 of 2.82 z-score.
On to “CCGATTAACATCACGGGGATTTCTGATGTTAATCGGGTCTTGATTCGCTTGACGCTGCTG”, for which the binding signal with GST-Ap-NF-kB RHD was found to be 9.25 z-score; in assay [1], 9.87 z-score; in assay [2] it was 10.8 z-score; with GST-Co-NF-kB it was 5.27 z-score; with GST-Dm-Relish, 9.88 z-score; with GST-Aq-NF-kB it was 7.52 z-score. Further, the binding signal with GST-Hu-p50 was determined as 7.58 z-score.
For the sequence “CCGATTAACATCAGAAACACCCCTGATGTTAATCGGGTCTTGATTCGCTTGACGCTGCTG”, the binding signal with GST-Ap-NF-kB RHD was determined as 3.57 z-score; in assay [1], 2.68 z-score; in assay [2], 2.16 z-score; with GST-Co-NF-kB, 3.34 z-score; in the assay with GST-Dm-Relish it was 3.56 z-score; in the assay with GST-Aq-NF-kB, 3.93 z-score. In the assay with GST-Hu-p50, this sequence displayed a binding signal of 3.61 z-score.
Take “CCGATTAACATCAGGACGCCCCCTGATGTTAATCGGGTCTTGATTCGCTTGACGCTGCTG”: the binding signal with GST-Ap-NF-kB RHD amounted to 6.15 z-score; in assay [1], 5.13 z-score; in assay [2] it was 3.21 z-score; with GST-Co-NF-kB, 1.59 z-score; with GST-Dm-Relish it was 3.85 z-score; with GST-Aq-NF-kB it was 7.57 z-score. Further, the binding signal with GST-Hu-p50 turned out to be 4.71 z-score.
For the sequence “CCGATTAACATCAATATATTCCCTGATGTTAATCGGGTCTTGATTCGCTTGACGCTGCTG”, the binding signal in the assay with GST-Ap-NF-kB RHD was 4.19 z-score; in assay [1], 4.64 z-score; in assay [2], 4.95 z-score; with GST-Co-NF-kB, 4.09 z-score; with GST-Dm-Relish it was 2.1 z-score; with GST-Aq-NF-kB it was 3.52 z-score. This sequence also displayed a binding signal in the assay with GST-Hu-p50 of 2.88 z-score.
As for “CCGATTAACATCACAACTTCCCCTGATGTTAATCGGGTCTTGATTCGCTTGACGCTGCTG”, the binding signal with GST-Ap-NF-kB RHD came out at 6.77 z-score; in assay [1], 8.34 z-score; in assay [2], 9.8 z-score; with GST-Co-NF-kB, 5.34 z-score; with GST-Dm-Relish it was 6.89 z-score; in the assay with GST-Aq-NF-kB it was 6.51 z-score. Moreover, the binding signal with GST-Hu-p50 was 6.13 z-score.
“CCGATTAACATCAAGATATTCCCTGATGTTAATCGGGTCTTGATTCGCTTGACGCTGCTG”: the binding signal was 4.46 z-score in the assay with GST-Ap-NF-kB RHD; 4.57 z-score in assay [1]; 5.05 z-score in assay [2]; 3.05 z-score with GST-Co-NF-kB; 2.34 z-score in the assay with GST-Dm-Relish; 4.02 z-score with GST-Aq-NF-kB. In the assay with GST-Hu-p50, the binding signal came out at 2.44 z-score.
As to “CCGATTAACATCAAGGGAATTTATGATGTTAATCGGGTCTTGATTCGCTTGACGCTGCTG”, the binding signal in the assay with GST-Ap-NF-kB RHD is 4.54 z-score; in assay [1], 7.59 z-score; in assay [2] it was 7.58 z-score; with GST-Co-NF-kB it was 3.54 z-score; in the assay with GST-Dm-Relish it was 4.78 z-score; with GST-Aq-NF-kB it was 5.69 z-score. For the same sequence, in the assay with GST-Hu-p50, the binding signal worked out at 5.62 z-score.
As to “CCGATTAACATCAGGGAATCACCTGATGTTAATCGGGTCTTGATTCGCTTGACGCTGCTG”, the binding signal in the assay with GST-Ap-NF-kB RHD amounted to 6.2 z-score; in assay [1], 6.62 z-score; in assay [2] it was 6.17 z-score; in the assay with GST-Co-NF-kB, 2.45 z-score; with GST-Dm-Relish, 10.3 z-score; in the assay with GST-Aq-NF-kB it was 6.99 z-score. This sequence also gave a binding signal with GST-Hu-p50 of 5.35 z-score.
As for “CCGATTAACATCAAAATCTCCCCTGATGTTAATCGGGTCTTGATTCGCTTGACGCTGCTG”, the binding signal with GST-Ap-NF-kB RHD is 8.53 z-score; in assay [1] it was 7.57 z-score; in assay [2], 8.79 z-score; with GST-Co-NF-kB, 7.3 z-score; with GST-Dm-Relish it was 4.44 z-score; in the assay with GST-Aq-NF-kB, 6.41 z-score. The same sequence showed a binding signal with GST-Hu-p50 of 5.85 z-score.
Turning to “CCGATTAACATCAACACCCCCCTTGATGTTAATCGGGTCTTGATTCGCTTGACGCTGCTG”, the binding signal amounted to 4.56 z-score with GST-Ap-NF-kB RHD; 3.85 z-score in assay [1]; 3.96 z-score in assay [2]; 2.8 z-score with GST-Co-NF-kB; 5.23 z-score in the assay with GST-Dm-Relish; 5.24 z-score with GST-Aq-NF-kB. In the assay with GST-Hu-p50, the binding signal was determined as 4.37 z-score.
